Data on 2 molecules can be found in PubChem BioAssay AID720605 (Broad Institute, 2013).

The nature of the assay: cytotoxicity in U-251 CNS tumor cells – cell-based, Alamar Blue fluorescence, 8/24/48 h, dry powder, HRAS target identification, dose response (AID 720605). A general note: The colour change of resazurin is a common sign of viable cells or microbes.

Potency and affinity values are given separately. The source made the active and inactive calls.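 How the source made its calls: active means cell viability signal falls with a fitted half-maximal concentration within twice the top dose at all three treatment times; inconclusive means treatment times give differing calls; inactive means every treatment time called inactive.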

For `CCC(=O)N(c1ccc(OC)c(Cl)c1)C(C(=O)NCCc1ccccc1)c1cccs1` (configuration not stated), the result was inactive. The result for `Cc1onc(C(=O)N2CCN(C(c3ccncc3)c3ccncc3)CC2)c1[N+](=O)[O-]` reads “inactive”.
